Values joined by “and” are separate entries in the source; they are usually repeats but may differ in a detail not shown here. Equal values may be shown once. Results filed as inconclusive are left out. Entries that show only a call come without a potency. Some structures have more than one record in an assay (separate samples or runs), and their calls can disagree. Active and inactive are the calls of the source. The call rests on the fitted dose curve; in most records, active means well fitted cell-killing curve with a large enough effect in the repeat runs; inconclusive means weak or mixed curves, or effect the other way; inactive means no such curve, though single readings can be large or run the other way.

This note sets out measurements from PubChem BioAssay (Tox21).
Potency means the concentration at half of the fitted maximal effect.

The nature of this experiment: qHTS assay to identify small molecule antagonists of the sonic hedgehog signaling (Shh) pathway - cell viability counter screen (AID 1259367). Further: nearly all actives have a fitted effect of over 55% in size. The conditions noted are these: NIH/3T3 Gli1-Luc viability, CellTiter-Fluor, 24 h; series mostly up to 92.4 µM. The text has this: National Center for Advancing Translational Sciences [NCATS]
NIH Chemical Genomics Center [NCGC]
U.S. Environmental Protection Agency [EPA]
National Institutes of Environmental Health Sciences [NIEHS]
National Toxicology Program [NTP]
U.S. Food and Drug Administration [FDA]
The sonic hedgehog (Shh) pathway is essential for normal embryonic development. Dysregulation of the Shh pathway can cause severe developmental defects in organs. Therefore chemicals that interfere with the pathway are potential developmental toxicants. A cell line designated 3T3Gli1-Luc (DMB/OARSA/CFSAN/FDA, Laurel, MD), a NIH/3T3 derived clone containing stably integrated Gli1-Luc reporter is used to detect chemical interference of the Shh pathway, by changes in the expression of the firefly Luc gene under the control of the Gli1 transcriptional response element. This cell line was used to screen Tox21 libraries for identifying and prioritizing the potential developmental toxicants that interfere Shh pathway. Conditioned medium-stimulated mode was used to screen for chemicals inhibiting Shh signaling. The cytotoxicity of the compounds was tested in parallel by measuring the cell viability using CellTiter-Fluor assay system (Promega, Madison, WI) in the same wells.
Tox21 Assay Protocol Summary:
3T3 Gli1-Luc cells were dispensed at 2,000 per well in 5uL of culture medium into white solid bottom 1536-well plates (Greiner Bio-One, Monroe, NC) using a Multidrop Combi (Thermo Scientific, Waltham, MA) dispenser. The assay plates were incubated at 37 C and 5% CO2 for 4hr, and then 23nL of compounds dissolved in DMSO and positive control were transferred using a Pintool station (Wako, San Diego, CA). The compound transfer was followed by the addition of 1ul conditioned medium or assay buffer using two separate tips of Flying Reagent Dispenser (FRD, Aurora Discovery, San Diego, CA). The assay plates were incubated at 37C and 5% CO2 for 24hr. For viability read, after 23hr of compound treatment, 1uL of CellTiter-Fluor reagent (Promega Corporation, Madison, WI) was added to each well of the assay plates using Flying Reagent Dispenser (FRD, Aurora Discovery, San Diego, CA) and incubated the assay plates at 37C for 1hr. The fluorescence signal was quantified using a ViewLux plate reader (Perkin Elmer, Shelton, CT).
Regarding `O=C(O)Cc1ccc2c(c1)C(=O)c1ccccc1CO2`, the Potency entry was “inactive”. Same read-out and setting: to `COc1ccc2c(c1)c(CC(=O)OC/C=C(\C)CC/C=C(\C)CCC=C(C)C)c(C)n2C(=O)c1ccc(Cl)cc1` belongs “inactive”. The same measure, in the same setting: to `Nc1nc2c(ncn2COCCO)c(=O)[nH]1` belongs “inactive”; to `Clc1sc(Cl)c(Cl)c1Cl`, “inactive”; to `CN(C)c1ccc(C(=C2C=CC(=[N+](C)C)C=C2)c2ccc(N(C)C)cc2)cc1`, 9.64 µM (active) and 30.6 µM (active) and 10.6 µM (active). As to `COc1c(C)c2c(c(O)c1C/C=C(\C)CCC(=O)OCCN1CCOCC1)C(=O)OC2`, the Potency entry is “inactive”. The same measure, in the same setting: to `COC(=O)c1ccccc1OC` belongs “inactive”; to `Nc1nc(N)nc(-c2cc(Cl)ccc2Cl)n1`, “inactive”; to `CCC(CC)C(C)CCOC(C)=O` (stereo not given), “inactive”. Same read-out and setting: the same measure for `OC[C@H]1O[C@H](O[C@H]2O[C@H](CO)[C@@H](O)[C@H](O)[C@H]2O)[C@H](O)[C@@H](O)[C@@H]1O`: “inactive”. As for `OC1CCC(C2CCCCC2)CC1` (stereo not given), the Potency entry is “inactive”.

Regarding `Nc1ccc(C(=O)O)c(O)c1`, the Potency entry is “inactive”. Still for that read-out and setting: to `Clc1nnc(Cl)c2ccccc12` belongs “inactive”; to `O=S(=O)(O)c1ccc(N=Nc2c(O)ccc3ccccc23)cc1`, 27.3 µM (active); to `CCCCCCCCCCCCOC(=O)c1ccc(O)cc1`, “inactive”.

For the compound `COC(=O)C1=C(C)NC(C)=C(C(=O)OCCN2CCN(C(c3ccccc3)c3ccccc3)CC2)C1c1cccc([N+](=O)[O-])c1` (stereo not given), the Potency result was “inactive”.

Take `C1CCC(SSC2CCCCC2)CC1`: the Potency entry was “inactive”. Still for that read-out and setting: to `CCOc1ccc2ccccc2c1C(=O)N[C@@H]1C(=O)N2[C@@H]1SC(C)(C)[C@@H]2C(=O)O` belongs “inactive”; to `CCCCCCCCCCCCCCCC[N+](C)(C)CC`, 54.6 µM (active) and inactive. On the same count and under the same terms, the same measure for `Cc1ccc(O)c(N)c1`: 27.3 µM (active); for `Cc1ccc(O)c(O)c1`: 21.1 µM (active); for `O=C(O)c1cc(N=Nc2ccc([N+](=O)[O-])cc2)ccc1O`: 30.1 µM (active). For `CC[N+](CC)(CC)CCOc1ccc(/C=C/c2ccccc2)cc1`, the Potency result is “inactive”. Still for that read-out and setting: the same measure for `CCOC(=O)NNc1ccc(N(CC)CC(C)O)nn1` (stereo not given): “inactive”; for `COCCOc1cc2cc(C(=O)NC3CCN(C(C)C)CC3)n(CC(=O)Nc3ccc(Cl)cn3)c2cn1`: “inactive”. As to `CC1=CCC(=C(C)C)CC1`, the Potency entry is “inactive”. With `C[C@H]1NCc2cc(-c3ccc4c(=O)c(C(=O)O)cn(C5CC5)c4c3OC(F)F)ccc21`, the viability change, negative = cytotoxic is -2.69% [at 19 µM] (inactive). Consider `Cc1c(F)c(N2CCNC(C)C2)cc2c1c(=O)c(C(=O)O)cn2C1CC1` (stereo not given), for which the Potency result was “inactive”. The same measure, in the same setting: the same measure for `Cc1cc(=O)oc2cc(O)cc(O)c12`: “inactive”; for `Cc1c(C)c2c(c(C)c1O)CC[C@@](C)(CCC[C@H](C)CCC[C@H](C)CCCC(C)C)O2`: “inactive”; for `c1ccsc1`: “inactive”.

In the case of `O=[N+]([O-])c1cccc(C(F)(F)F)c1`, the Potency entry was “inactive”. `COc1ccc2cc1Oc1ccc(cc1)C[C@H]1c3c(cc4c(c3Oc3cc5c(cc3OC)CCN(C)[C@@H]5C2)OCO4)CCN1C`: the Potency was 15 µM (active). On to `COC(=O)c1ccccc1C`, for which the Potency entry is “inactive”. On the same count and under the same terms, the same measure for `CCN(CC)C(=O)c1cc(S(=O)(=O)Cc2ccccc2)c(N2CCC(c3ccccc3)CC2)cc1N(CC)CCN(C)C`: 9.58 µM (active); for `CC(C)(C)NSc1nc2ccccc2s1`: “inactive”. For `CCC(C)n1ncn(-c2ccc(N3CCN(c4ccc(OC[C@H]5CO[C@](Cn6cncn6)(c6ccc(Cl)cc6Cl)O5)cc4)CC3)cc2)c1=O` (stereo not given in full), the Potency result is “inactive”. The same measure, in the same setting: to `CN(C)CCN1CCN(c2cccc(Cl)c2)C1=O` belongs “inactive”; to `FC(F)(F)c1cccc(Cl)c1`, “inactive”; to `C=C(C)C(=O)OCCCCCCCCCC`, 54.9 µM (active).
